From ChEMBL document CHEMBL4513216, “Probing the Open Global Health Chemical Diversity Library for Multistage-Active Starting Points for Next-Generation Antimalarials” (ACS Infect Dis, 2020) come the findings set out here.

SMILES strings stand for the structures. In all, about 69,000 compounds went through this assay and about 8,600 (12%) showed an effect of 50% or more. Many of the other results were omitted from the sample, so strong results are more common in it than they were.

The subject of this assay is Plasmodium berghei. Briefly: Screen against P. berghei liver stage (PbLuc), transformed with Luciferase, at 10uM. The conditions noted are these: tested at 10 uM. Format: functional, HepG2.
For the molecule `CN(CC1Cc2ccccc2CN1C)c1nc(N)nc2c1CCNCC2` (centres undefined), the INHIBITION is reported as 30.8%. For the molecule `CCOc1ccc2[nH]c(=O)c(CN(C)CCc3cn[nH]c3)cc2c1`, the INHIBITION is listed as 54.4%. For the molecule `CC(C)N(C)Cc1cn2c(n1)CN(C(=O)c1ccc[nH]1)CC2`, the INHIBITION was determined as 63.7%.

Regarding `O=C(O)c1ccccc1CN1CCC2(Cc3ccccc3CNC2=O)C1` (centres undefined), the INHIBITION came to 40%.

Turning to `CN(Cc1nccs1)C1CCN(c2cccc(-c3cscn3)c2)CC1`, the INHIBITION was found to be 63.6%. With `CC(=O)N1N=C(COc2ccc3c(c2)OCO3)OC1c1cccc(Cl)c1` (centres undefined), the INHIBITION was determined as 61.5%. As for `CC(C)N(Cc1ccc(C#N)cc1)C(=O)Nc1ccncc1`, the INHIBITION was found to be 44%. To `O=C1CC[C@H]2[C@H](CCN2C(=O)C2CCCO2)N1Cc1cccnc1` (some centres undefined) belongs 5.96%; to `Fc1ccc(CN2CCCCC2Cn2cncn2)c2ncccc12` (centres undefined), 21.6%; to `CCc1nc(CN2CCCN(Cc3cnn(C)c3)CC2)no1`, 35.5%. To `Cc1cccc(C2CCCN2C(=O)CCS(C)(=O)=O)c1C` (centres undefined) belongs -8.84%.

Consider `COCCc1noc(CN(C)C(=O)C(C)N2CCc3ccccc3C2)n1` (centres undefined), for which the INHIBITION came out at 2.29%.

As for `Clc1ccccc1-c1nnc(CN2CCCC2Cn2cncn2)o1` (centres undefined), the INHIBITION was 27.4%. The result for `COc1cc(CNC(=O)c2c(C)noc2C)ccn1` reads 32.15%; that for `Cc1ccc(C(=O)CN(C2=NCCCCC2)c2ccccc2)cc1`, 44.1%; that for `CCN(CC1CCOC1)C(=O)c1cc(OC)c2c(c1)OCCO2` (centres undefined), 30.9%. To `COc1cc(C2SCC(=O)Nc3n[nH]cc32)cc(OC)c1O` (centres undefined) belongs 60.7%. The result for `Cc1ncnc2c1CCN(c1ccccn1)CC2` reads -15.6%; that for `O=C(NCCNc1ncccn1)N1CCCC1c1ccncc1` (centres undefined), 11.8%; that for `COc1ncccc1CN1C[C@@H]2COC[C@]2(COc2ccccn2)C1`, -32%.

As to `CN1CCN(C[C@@H]2CN(C3Cc4ccccc4C3)C[C@@H]2CO)CC1`, the INHIBITION is reported as 8.51%.

For the molecule `Cc1ccc2nc(C3CCCN(Cc4ccccc4)C3)nc(O)c2c1` (centres undefined), the INHIBITION amounted to 30.8%. The result for `CCc1nc(Cn2c(=O)n(C)c3ccccc32)no1` reads 45.2%; that for `CC(C)N(C)C(=O)C1CCN(Cc2cnc3ccccn23)CC1`, 63.3%. The result for `CN(C)CC(NC(=O)c1ccn(C)c(=O)c1)c1ccccc1` (centres undefined) reads 4.34%; that for `COCC(C)NC(=O)CSc1ccc(F)c(Cl)c1` (centres undefined), 46.1%; that for `CN1CCC(c2nnc3ccc(C(=O)NC4CCCC4)cn23)C1` (centres undefined), -1.26%.

With `Cc1ccc(-n2ncc(C(=O)NC3CCCCC3)c2N)cc1`, the INHIBITION stood at 66.5%. The result for `Cc1nc(CN2CCCC(NCCCOc3ccc(F)cc3)C2)no1` (centres undefined) reads 19.4%. The result for `O=C(c1cscn1)N1CC[C@@H]2[C@@H]1CCN2CC1CCOC1` (some centres undefined) reads 49.4%. The result for `CC(C)[C@H]1COC(=O)N1CC(=O)N1CCN(C(=O)c2ccco2)CC1` reads 7.6%; that for `COCCN1CCC(CN(CC2CCCO2)C(=O)CCNC(C)=O)CC1` (centres undefined), -14.9%; that for `Cc1cccc(CN2Cc3nccn3CC(CN3CCOCC3)C2)c1` (centres undefined), 43.9%. As to `Cc1cc(C)n(-c2cncc(NCCNC(=O)C3CCCC3)n2)n1`, the INHIBITION is reported as 45.2%.
